Assay [1] is described as follows: Cellular Toxicity (caspase-3) Hek293 (AID 664).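 Note: cells exposed to compound for 16 h at 37 °C before readout.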 Note: potency is the fitted concentration of half-maximal effect. The settings on record: HEK293 caspase-3 activation; caspase-3 activation: at 92.2 µM (top of the series), DMSO = 0%, 100 µM tamoxifen = 100%. A digest of the protocol:
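Activation of caspase-3/7 is measured as increased luminescence from cleaved peptide-aminoluciferin substrate in HEK293 cells treated 16 hours at 37 °C. AC50 values come from Hill-equation fits of concentration-response data.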

Assay [2] in a line: Cellular Toxicity (caspase-3) N2a (AID 665).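 Note: compound exposure lasted 16 h at 37 °C before readout.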 Note: potency is the fitted concentration of half-maximal effect. The settings on record: Potency: caspase-3 activation. In a few lines:
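Plated mouse neuroblastoma N2a cells received titrated compounds for 16 h in complete medium. Caspase activity was then detected with a peptide-aminoluciferin luminescent reagent.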

Assay [3] in a line: Cellular Toxicity (caspase-3) NIH 3T3 (AID 666).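 Note: caspase signal read after 16 h compound exposure; 0% = DMSO basal and 100% = 100 µM tamoxifen stimulation.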 In a few lines:
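Concentration-response qHTS in NIH 3T3 mouse fibroblasts scores caspase-3/7 activation as rising luminescence after 16 hr compound exposure. Signals are scaled between DMSO-only and 100 uM tamoxifen.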

Assay [4] is described as follows: Cellular Toxicity (caspase-3) Renal Proximal Tubule (AID 667).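 For caspase-3 activation: 0% = DMSO basal and 100% = 10 µM staurosporine.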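 Note: cells exposed to compound for 16 hours at 37 °C before detection.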 Note: potency is the fitted concentration of half-maximal effect. Particulars: Potency: caspase-3 activation. A digest of the protocol:
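Primary rat proximal tubule cells, 1000/well, 5 h plating at 37 °C, then compound 16 h at 37 °C. Caspase-Glo 3/7 reagent, 1 h RT, luminescence. Normalized to DMSO (basal) and 10 uM staurosporine (100%); Hill-fit AC50.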

The target of assay [5] is Guanine nucleotide-binding protein G(i) subunit alpha-1 (Homo sapiens) (UniProt P63096). The experiment in a line: qHTS Assay for Inhibitors of RGS12 GoLoco Motif Activity (Green Fluorophore) (AID 879).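 Note: 0% = labeled peptide with Gαi1 and full inhibition = labeled peptide alone without protein; negative values mean loss of peptide binding seen as reduced polarization.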 In a few lines: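 Fluorescence polarization assay: 50 nM Gαi1 with 10 nM FITC-labeled RGS12 GoLoco peptide in 10 mM Tris pH 7.5, 150 mM NaCl, 0.1 mM GDP, 0.05% NP40, 10 min at room temperature with compound.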
Guanine nucleotide-binding protein G(i) subunit alpha-1 (Homo sapiens), sequence (P63096 whole entry, looked up): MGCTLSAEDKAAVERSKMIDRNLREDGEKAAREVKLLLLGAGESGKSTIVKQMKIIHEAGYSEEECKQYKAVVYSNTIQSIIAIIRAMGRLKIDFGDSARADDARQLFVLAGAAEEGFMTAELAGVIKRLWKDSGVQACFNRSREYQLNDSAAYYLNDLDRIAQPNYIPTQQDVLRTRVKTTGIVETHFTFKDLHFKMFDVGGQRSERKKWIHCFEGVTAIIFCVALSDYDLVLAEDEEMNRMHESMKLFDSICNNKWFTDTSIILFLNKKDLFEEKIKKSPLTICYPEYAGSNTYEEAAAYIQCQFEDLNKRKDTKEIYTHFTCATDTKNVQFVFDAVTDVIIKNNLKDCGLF

Assay [6] can be described thus: qHTS Assay for Identification of Small Molecule Antagonists for NFkB Signaling Pathway (AID 895; active = well fitted inhibition curve with a large enough effect in the signal ratio, with a control signal flat, not every such curve was filed as active; the % refers to the signal ratio; note: potency is the fitted concentration of half-maximal effect). In a few lines:
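NFkB-bla ME-180 cervical carcinoma cells with beta-lactamase reporter under NFkB response element; compounds added, then TNF alpha at 10 pM final (EC50), 5 h at 37 C. LiveBLAzer substrate 2 h, room temperature; emission 460/530 nm at 405 nm excitation.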
(In qHTS, concentration-response curves come from the screen itself.)

Assay [7] can be described thus: qHTS Assay for Identification of Small Molecule Antagonists for Thrombopoietin (TPO) Signaling Pathway (AID 918). Note: potency is the fitted concentration of half-maximal effect; nearly all actives have a fitted effect of over 60% in size. Particulars: TPO-dependent cell signaling reporter, antagonist mode. A digest of the protocol:
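First, Ba/F3 reporter cells expressing human TPO receptor were held overnight without IL-3. Next, compound and 26 pM TPO were added. After 24 hrs incubation at 37 C, luciferase luminescence under the Glycoprotein IIb promoter was recorded.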

For assay [8], the target named is Muscarinic acetylcholine receptor M1 (Rattus norvegicus) (UniProt P08482). In words: qHTS Assay for Antagonists of Acetylcholine Muscarinic M1 Receptor: Kinetic Measurement of Intracellular Calcium Response (AID 943).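 Note: Fluo-4 calcium signal as peak divided by basal fluorescence over 4 min; nearly all actives have a fitted effect of over 75% in size.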 A digest of the protocol: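 Intracellular calcium flux, recorded with Fluo-4 in a kinetic plate reader, served as signal; the response to carbachol at EC80 (100 nM final) was taken as maximal over minimal fluorescence after a 10 min compound pre-incubation in rat M1-CHO cells.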
Muscarinic acetylcholine receptor M1 (Rattus norvegicus), sequence (P08482 whole entry, looked up): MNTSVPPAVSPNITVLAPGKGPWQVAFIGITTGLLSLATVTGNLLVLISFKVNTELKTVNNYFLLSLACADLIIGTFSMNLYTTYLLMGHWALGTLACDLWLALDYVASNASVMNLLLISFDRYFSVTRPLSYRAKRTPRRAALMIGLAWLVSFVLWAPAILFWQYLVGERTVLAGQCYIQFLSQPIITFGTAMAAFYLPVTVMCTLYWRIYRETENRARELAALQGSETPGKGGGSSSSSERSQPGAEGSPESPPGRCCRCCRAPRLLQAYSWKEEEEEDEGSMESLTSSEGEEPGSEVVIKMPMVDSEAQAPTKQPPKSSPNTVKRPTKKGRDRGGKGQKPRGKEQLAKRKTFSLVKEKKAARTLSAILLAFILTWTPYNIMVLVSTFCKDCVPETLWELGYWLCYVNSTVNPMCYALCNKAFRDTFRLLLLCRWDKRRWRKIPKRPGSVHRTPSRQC

For assay [9] the target is unchanged. In words: qHTS Assay for Antagonists of Acetylcholine Muscarinic M1 Receptor: Measurement of IP-One Response (AID 944). Note: nearly all actives have a fitted effect of over 75% in size. In a few lines:
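Steps: plate transfected CHO-M1 cells overnight; add test compound, 10 min; add carbachol (200 nM, EC80) in stimulation buffer with LiCl; incubate 30 min; add labelled IP1 tracer and anti-IP1 antibody in lysis buffer; read HTRF after 10 min.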

Assay [10] concerns the target Pyruvate kinase (Leishmania mexicana) (UniProt Q27686). In words: qHTS Validation Assay for Inhibitors of Leishmania Mexicana Pyruvate Kinase (AID 945). Note: potency is the fitted concentration of half-maximal effect. A digest of the protocol: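 Mutant LmPYK (E451W), 0.2 nM, plus 0.5 mM PEP and 0.1 mM ADP in 50 mM imidazole pH 7.2 containing 0.01% Tween 20 and 0.05% BSA. Incubated 1 h at room temperature; luminescence via PKLight, normalized to DMSO.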

Assay [11] has as its target Cytochrome P450 2C9 (Homo sapiens) (UniProt P11712). In words: qHTS Assay for Inhibitors and Substrates of Cytochrome P450 2C9 (AID 883). Note: nearly all actives have a fitted effect of over 60% in size. Note: potency is the fitted concentration of half-maximal effect. In a few lines: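 CYP2C9 deoxyluciferin hydroxylation, 37C, 60 min with NADPH regeneration; 10nM enzyme, 100uM Luciferin-H (KM). Glo detection reagent stopped reaction; luminescence normalized to sulphaphenazole (57uM) full inhibition.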

The target in assay [12] is Cytochrome P450 3A4 (Homo sapiens) (UniProt P08684). The experiment in a line: qHTS Assay for Inhibitors and Substrates of Cytochrome P450 3A4 (AID 884). Note: nearly all actives have a fitted effect of over 50% in size. Note: potency is the fitted concentration of half-maximal effect. A digest of the protocol:
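20 nM human CYP3A4 with 25 uM Luciferin-PPXE (at KM) in 200 mM KPO4, preincubated 10 min with compound; NADPH regeneration started a 60 min RT reaction. Luciferin detected by luminescence, normalized to 57 uM ketoconazole as full inhibition.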

For assay [13], the target named is Cytochrome P450 2D6 (Homo sapiens) (UniProt P10635). In words: qHTS Assay for Inhibitors and Substrates of Cytochrome P450 2D6 (AID 891).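 Note: luciferin methyl ether substrate demethylated by CYP2D6 with NADPH regeneration; % is set by controls: 0 for no effect and ±100 for the full control effect; nearly all actives have a fitted effect of over 60% in size.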 In a few lines:
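Human CYP2D6 (5 nM) with 30 uM Luciferin-ME EGE (at Km) in 100 mM KPO4, compound preincubated 10 min, then NADPH regeneration system for 60 min at room temperature. Luciferin read by luminescence; normalized to 1.43 uM quinidine.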

Assay [14] can be described thus: Confirmation and Secondary Assay for Modulators of Hemoglobin Beta Chain Splicing at IVS2 654 locus (AID 910).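 Note: per-well total GFP intensity by laser scanning cytometry after 2-day treatment; % of control where 0% means no effect.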 In a few lines:
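HeLa cells stably carrying EGFP interrupted by mutant beta-globin IVS2-654 intron (CMV-driven) were treated with compound for 2 days at 37C; corrected splicing was scored as total peak GFP intensity per well (488 nm excitation, 500-520 nm emission).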

Assay [15] in a line: qHTS Assay for Identification of Small Molecule Agonists for Thrombopoietin (TPO) Signaling Pathway (AID 917). Note: potency is the fitted concentration of half-maximal effect. In a few lines: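 Murine Ba/F3 cells stably expressing human TPO receptor and a Glycoprotein IIb promoter–luciferase reporter were IL-3-starved overnight, then treated with compounds plus TPO (26 pM final, its EC50) for 24 hrs at 37 C; luminescence was read.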
Assay [16] in a line: Confirmation and Secondary Assay for Modulators of Hemoglobin Beta Chain Splicing at IVS2 705 locus (AID 930).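 Note: HeLa cells stably expressing the EGFP-705 splicing reporter; GFP fluorescence per well restored by corrected splicing of the IVS2-705 intron in EGFP; % of control where 0% means no effect.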 In a few lines:
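Stable HeLa line with EGFP disrupted by mutant beta-globin intron 2 (705). Overnight attachment, then 2 days of compound at 37C, 5% CO2. Signal: peak GFP intensity summed over objects 5-250 µm.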

For assay [17], the target named is Cytochrome P450 3A4 (Homo sapiens) (UniProt P08684). In words: qHTS Assay for Activators of Cytochrome P450 3A4 (AID 885). Note: nearly all actives have a fitted effect of over 65% in size. In a few lines:
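20nM CYP3A4 + 25uM Luciferin-PPXE (=KM), 200mM KPO4; cpd 10 min RT; NADPH regen, 60 min RT; stop w/ detection buffer, 20 min; luminescence. Normalized to 57 uM ketoconazole.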

Assay [18] addresses Cytochrome P450 2C19 (Homo sapiens) (UniProt P33261). The experiment in a line: qHTS Assay for Inhibitors and Substrates of Cytochrome P450 2C19 (AID 899). Note: nearly all actives have a fitted effect of over 60% in size. Note: potency is the fitted concentration of half-maximal effect. A digest of the protocol: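 In 50mM KPO4, the reaction held 5nM enzyme and KM-level (10uM) Luciferin-H EGE; it ran 60 min at 37C after NADPH regeneration and a 10 min compound preincubation. Luminescence values were scaled to 57uM ketoconazole as complete inhibition.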

Values joined by “and” are separate entries in the source; they are usually repeats but may differ in a detail not shown here. Identical values can stand only once. Records with an inconclusive call do not appear. More than one record can exist for a structure, and the calls need not agree. Active and inactive are the calls of the source. Unless noted, calls come from the whole dose curve; as a rule, active = well fitted curve in the direction sought with a large enough effect; inconclusive = small, poorly fitted or top-dose-only effect, or another doubt; inactive = no such curve, though single readings can be large; an effect the other way counts as inactive or inconclusive.

The record followed here is PubChem BioAssay (NCATS).

Cytochrome P450 2C9 (Homo sapiens), sequence (P11712 whole entry, looked up): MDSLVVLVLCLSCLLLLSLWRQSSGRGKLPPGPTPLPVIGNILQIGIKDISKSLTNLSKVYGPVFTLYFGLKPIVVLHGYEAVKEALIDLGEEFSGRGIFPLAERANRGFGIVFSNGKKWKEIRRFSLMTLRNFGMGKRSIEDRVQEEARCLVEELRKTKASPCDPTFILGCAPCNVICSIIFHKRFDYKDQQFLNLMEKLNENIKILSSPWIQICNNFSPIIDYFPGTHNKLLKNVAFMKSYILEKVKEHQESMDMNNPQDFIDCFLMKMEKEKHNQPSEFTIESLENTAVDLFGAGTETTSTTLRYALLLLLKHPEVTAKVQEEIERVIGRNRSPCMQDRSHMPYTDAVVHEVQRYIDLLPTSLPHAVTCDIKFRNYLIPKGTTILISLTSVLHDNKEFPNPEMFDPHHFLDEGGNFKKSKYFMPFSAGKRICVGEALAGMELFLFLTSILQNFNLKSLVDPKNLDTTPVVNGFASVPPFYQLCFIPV
Cytochrome P450 2D6 (Homo sapiens), sequence (P10635 whole entry, looked up): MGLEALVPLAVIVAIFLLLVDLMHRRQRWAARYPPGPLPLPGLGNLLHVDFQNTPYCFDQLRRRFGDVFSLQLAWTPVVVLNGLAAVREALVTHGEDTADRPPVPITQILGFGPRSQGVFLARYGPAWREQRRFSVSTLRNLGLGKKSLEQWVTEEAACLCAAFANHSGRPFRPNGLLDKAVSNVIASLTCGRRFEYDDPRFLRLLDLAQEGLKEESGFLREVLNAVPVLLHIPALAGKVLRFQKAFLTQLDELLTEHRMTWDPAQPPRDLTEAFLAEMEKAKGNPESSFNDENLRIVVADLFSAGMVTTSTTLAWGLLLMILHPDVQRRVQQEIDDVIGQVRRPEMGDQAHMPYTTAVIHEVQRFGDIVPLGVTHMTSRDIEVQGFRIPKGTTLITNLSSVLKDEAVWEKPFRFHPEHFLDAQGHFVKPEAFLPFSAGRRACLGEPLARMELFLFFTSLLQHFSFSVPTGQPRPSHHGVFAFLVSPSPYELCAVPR
Cytochrome P450 2C19 (Homo sapiens), sequence (P33261 whole entry, looked up): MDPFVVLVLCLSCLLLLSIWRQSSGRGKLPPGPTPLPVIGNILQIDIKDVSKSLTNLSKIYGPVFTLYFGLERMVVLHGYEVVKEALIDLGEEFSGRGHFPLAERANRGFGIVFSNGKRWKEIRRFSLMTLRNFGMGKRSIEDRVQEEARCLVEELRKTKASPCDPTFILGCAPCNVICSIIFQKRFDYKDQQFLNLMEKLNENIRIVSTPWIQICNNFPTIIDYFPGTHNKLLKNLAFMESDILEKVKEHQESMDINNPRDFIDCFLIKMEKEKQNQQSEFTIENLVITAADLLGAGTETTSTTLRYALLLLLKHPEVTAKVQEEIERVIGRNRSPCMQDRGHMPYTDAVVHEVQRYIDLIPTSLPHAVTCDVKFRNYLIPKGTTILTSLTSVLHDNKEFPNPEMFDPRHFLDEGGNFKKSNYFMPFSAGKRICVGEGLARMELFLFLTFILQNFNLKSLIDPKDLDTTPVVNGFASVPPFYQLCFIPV
Cytochrome P450 3A4 (Homo sapiens), sequence (P08684 whole entry, looked up): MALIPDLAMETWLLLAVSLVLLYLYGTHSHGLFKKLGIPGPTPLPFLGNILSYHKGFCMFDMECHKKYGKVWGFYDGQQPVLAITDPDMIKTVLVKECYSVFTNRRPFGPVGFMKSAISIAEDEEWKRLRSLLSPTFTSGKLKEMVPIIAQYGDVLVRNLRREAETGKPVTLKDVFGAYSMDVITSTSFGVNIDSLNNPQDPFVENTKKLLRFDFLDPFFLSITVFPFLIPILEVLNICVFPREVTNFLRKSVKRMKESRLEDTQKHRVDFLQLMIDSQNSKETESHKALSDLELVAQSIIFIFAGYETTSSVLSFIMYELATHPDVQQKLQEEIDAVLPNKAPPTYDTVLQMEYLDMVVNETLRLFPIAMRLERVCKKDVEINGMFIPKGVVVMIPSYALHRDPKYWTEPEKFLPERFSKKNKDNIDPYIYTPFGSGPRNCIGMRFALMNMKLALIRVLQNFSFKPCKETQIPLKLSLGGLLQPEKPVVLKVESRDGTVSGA
Pyruvate kinase (Leishmania mexicana), sequence (Q27686 2-499 E452W): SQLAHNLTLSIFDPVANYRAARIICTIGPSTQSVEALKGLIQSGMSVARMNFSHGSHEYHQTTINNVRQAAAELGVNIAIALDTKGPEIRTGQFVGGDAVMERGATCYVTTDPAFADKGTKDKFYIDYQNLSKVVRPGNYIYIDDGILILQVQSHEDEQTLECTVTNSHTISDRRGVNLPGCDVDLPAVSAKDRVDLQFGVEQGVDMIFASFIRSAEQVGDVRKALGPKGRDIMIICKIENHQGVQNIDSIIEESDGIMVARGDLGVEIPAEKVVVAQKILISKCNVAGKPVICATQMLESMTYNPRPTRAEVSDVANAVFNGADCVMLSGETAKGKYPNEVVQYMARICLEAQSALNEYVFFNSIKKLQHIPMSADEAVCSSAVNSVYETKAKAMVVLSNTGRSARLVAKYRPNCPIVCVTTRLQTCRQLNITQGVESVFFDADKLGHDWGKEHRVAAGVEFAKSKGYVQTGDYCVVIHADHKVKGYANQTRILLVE

As for `CC1=C(/C=C/C(C)=C/C=C/C(C)=C/C(=O)Nc2ccc(O)cc2)C(C)(C)CCC1`, the Potency in assay [1] was 31.6 µM (active); in assay [2], 31.6 µM (active); in assay [4], 31.6 µM (active); in assay [6], 6.31 µM (active); in [7], 10 µM (active). Moreover, the result in [3], in [5], in [8] and in assay [9] was inactive. Moreover, the Potency result in assay [10] was “inactive”.
In the case of `CC(C)OC(=O)C(C)(C)Oc1ccc(C(=O)c2ccc(Cl)cc2)cc1`, the molecule was called inactive in [5], in [14] and in [16]. In addition, in assay [11], the Potency was 5.01 µM (active). Besides, the Potency entry in assay [12], in [13] and in [15] was “inactive” throughout.
As to `COc1cccc(-c2cc(=O)c3ccccc3o2)c1N`, the result in assay [5], in [17] and in assay [9] was inactive. The Potency in [12] is 7.94 µM (active); in [18], 6.31 µM (active); in assay [15], 0.398 µM (active); in [10], 12.6 µM (active). Also, in assay [6], the Potency result was “inactive”.
`CC(=O)O[C@]1(C(C)=O)CC[C@H]2[C@@H]3C=C(Cl)C4=CC(=O)[C@@H]5C[C@@H]5[C@]4(C)[C@H]3CC[C@@]21C`: the Potency entry in [1], in [2], in [4] and in assay [12] was “inactive” throughout. Moreover, the result in assay [3] was inactive.
For `O=C(O)Cc1cccc2ccccc12`, the Potency entry in assay [1], in assay [2], in assay [4] and in [12] was “inactive” in each case. Further, the result in [3] was inactive.
Consider `O=C1NC(=O)C(c2ccccc2)(c2ccccc2)N1`, for which the Potency result in assay [1], in assay [2], in assay [4], in [12], in [15] and in assay [10] was “inactive” in each case. Further, the outcome in assay [3], in assay [5], in assay [14] and in assay [16] was inactive.
For the molecule `O=c1cc(-c2ccc(O)cc2)oc2cc(O)cc(O)c12`, the Potency result in assay [1], in [2], in assay [4] and in [11] was “inactive” in each case. Further, the call in [3], in assay [17], in [14], in assay [8] and in assay [9] was inactive. Moreover, the Potency in assay [18] is 7.94 µM (active); in [10], 12.6 µM (active).
In the case of `O=c1c(-c2ccc(O)cc2)coc2cc(O)ccc12`, the Potency entry in assay [1], in assay [2], in [4], in assay [13] and in [18] was “inactive” each time. Also, the result in assay [3], in [5], in assay [17], in [14] and in [16] was inactive. The Potency entry in [11] was “inactive and 6.31 µM (active)”.
`CC(=O)CCCCn1c(=O)c2c(ncn2C)n(C)c1=O`: the molecule was called inactive in assay [5], in assay [14], in [16] and in assay [9]. Also, the Potency result in [11], in assay [12], in assay [13], in assay [18], in assay [15] and in assay [10] was “inactive” throughout.
As to `CC/C(=C(\c1ccccc1)c1ccc(OCCN(C)C)cc1)c1ccccc1`, the caspase-3 activation in [1] was 147% (active). For the same molecule, the molecule was called inactive in assay [3], in assay [5], in [14] and in [16]. For the same molecule, in [7], the Potency was 10 µM (active). Besides, in assay [10], the Potency entry was “inactive”.
